Laboratory results published in ChEMBL document CHEMBL3988442, “University of Dundee, Small-Polar-MMV Screening Library” (2021).
Among all 48,000 compounds or so, about 13,000 (27%) showed an effect of 50% or more. The list shows a part of the results.

Test system: Wolbachia pipientis
Test: Anti-Wolbachia Cell-Based Screen
Type: functional
Set-up: scale not given: in the data most compounds retested in dose-response had high values
Details: 5 µM

| Compound | Percent Effect |
| --- | --- |
| COc1cc(N2CCN(CC3CC3)c3nc(C)ccc3C2)ncn1 | 95.93% |
| CCOC(=O)[C@@H]1[C@@H](c2ccccc2)CN2CCNC[C@H]12 | 118.8% |
| Cc1ncc2c(c1C(=O)O)CCN(c1ncc(F)cn1)C2.O=C(O)C(F)(F)F | -15.02% |
| Oc1cccc(CN2C[C@H]3CC[C@@H]2CN(Cc2cccnc2)C3)c1 | 8.491% |
| Fc1ccccc1CO[C@@H]1C[C@H]2CN(c3ncccn3)CCN2C1.O=C(O)C(F)(F)F | -0.171% |
| Cc1csc(C2(NCC(O)COC(C)C)CCCC2)n1 (configuration not stated) | -1.656% |
| CN(C)C(=O)CN1CC[C@@H]2O[C@@H](COCc3cccnc3)CC[C@@H]21.O=C(O)C(F)(F)F.O=C(O)C(F)(F)F | -11.44% |
| O=C(NC[C@H]1C[C@@H]2CCN1C[C@@H]2CN1CCOCC1)Nc1ccccc1 | 10.54% |
| CN1CCN(C[C@H]2CN3CC[C@H]2C[C@@H]3CNC(=O)c2ccco2)CC1 | -8.219% |
| Cn1cc(CN2C[C@@H]3[C@@H](C2)OCC(=O)N3Cc2ccncc2)cn1 | -7.726% |
| O=C(O)C(F)(F)F.O=C(O)C(F)(F)F.O=C1[C@H]2CN(Cc3ccncc3)C[C@H]2CN1c1cncnc1 | -1.722% |
| O=C1CSC(c2ccsc2)c2c(n(C3CCOCC3)[nH]c2=O)N1 (configuration not stated) | 12.85% |
| CC[C@H]1CN2CC[C@H]1C[C@@H]2CNCc1ccc(N(C)C)cc1 | 11.9% |
| CC(C)=CCN1C[C@H]2CC[C@@H]1CN(C(=O)c1c[nH]c(=O)c(Cl)c1)C2 | -5.36% |
| Fc1cnc(N2C[C@H]3CN(Cc4cccc(F)c4)C[C@H]3C2)nc1.O=C(O)C(F)(F)F.O=C(O)C(F)(F)F | 5.307% |
| Cc1ccc2nc(C)cc(C(=O)N[C@H]3COC[C@@H]3N3CCOCC3)c2c1 | -2.538% |
| O=S1(=O)N(c2ccccc2)C[C@H](O)[C@]12CCNC2 | 107% |
| CCC(CC)CN1CCC2(CCCN(c3ncccn3)C2)C1 (configuration not stated) | -25.35% |
| CS(=O)(=O)NCc1cncc2c1CCN(CC1CCOC1)C2.Cl.Cl (configuration not stated) | -2.425% |
| O=C(Cc1cccs1)N1C[C@@H]2OCCN(CC3CCCC3)[C@@H]2C1.O=C(O)C(F)(F)F | -11.83% |
| CC(C)c1cc(N2CCC3(CC2)CN(C)CCN3C)ncn1 | -0.4054% |

| Compound | Percent Effect |
| --- | --- |
| COc1cccc(CC(C)NC(=O)NCCc2cccnc2)c1 (configuration not stated) | -9.147% |
| Cl.Cl.c1cc(CN2CCO[C@@H]3CNC[C@@H]32)cs1 | -7.592% |
| COc1cccc2c(=O)n(C3CCNCC3)cnc12 | 0.1861% |
| CC(=O)NC[C@H]1C[C@@H]2CCN1C[C@@H]2c1cc(-c2cccs2)nn1C | -4.622% |
| Cc1nc(N2C[C@H]3CC[C@@H](C2)N3)nc2cc(S(C)(=O)=O)ccc12 | 4.923% |
| CCOCC(O)CN1CCN(C(=O)Cc2ccc3c(c2)CCO3)CC1 (configuration not stated) | -9.69% |
| Cc1noc(C)c1CN1CCOC2(CCCN(c3nccs3)C2)C1 (configuration not stated) | -30.09% |
| Cc1noc(C)c1CN1C[C@@H]2CN(C(=O)c3cnccn3)C[C@@H]2C1.O=C(O)C(F)(F)F | 12.22% |
| CC1CN(CCc2ccncc2)CCO1 (configuration not stated) | 124.6% |
| CC(C)NC(=O)[C@H]1C[C@@H]2[C@@H](C1)OCCN2Cc1ccncc1 | -4.174% |
| O=C(NCCc1ccncc1)[C@H]1CC[C@@H]2[C@@H](CCN2C2CCC2)O1 | -5.975% |
| O=C(O)C(F)(F)F.O=C(O)C(F)(F)F.O=S(=O)(C1CC1)N1CCC2(CC1)CN(Cc1ccccn1)CCO2 | 101% |
| COCCN1CCN(c2ccc(C)nn2)Cc2cccnc21.O=C(O)C(F)(F)F | -12.27% |
| COCCN1CCC12CCN(C(=O)c1ccc(C)nc1)C2.O=C(O)C(F)(F)F (configuration not stated) | 107.4% |
| Cc1nc(CN2CC[C@H]3C[C@H](c4ccncn4)O[C@@H]3C2)cs1 | 0.4652% |
| CC(C)(C)c1n[nH]c(C2CN(CC3CCC3)CCO2)n1 (configuration not stated) | 7.516% |
| O=C(c1cccc(-n2cnnn2)c1)N1CCC2(CC1)OCCO2 | 106.4% |
| CO[C@H]1CCN(Cc2cccs2)[C@@H]2CN(Cc3ccncc3)C[C@H]12.O=C(O)C(F)(F)F.O=C(O)C(F)(F)F.O=C(O)C(F)(F)F | 110% |
| COc1ccc2ncn(Cc3ncc[nH]3)c(=O)c2c1 | 121% |
| CC1CN(C)CCN1C(=O)COc1cccc(Oc2ccccn2)c1 (configuration not stated) | 82.16% |
| COc1cccc(CCNCc2c(C)nn(C)c2N(C)C)c1 | -6.952% |
